TGFb inhibitor: blocks TGF-b signaling; Potency, µM (titrated, usually from 46.1 µM), without a hit: at the top dose activity, negative = inhibition, actives largely listed as inhibitors; AID 588855; HepG2 CAGA-GFP TGF-b/SMAD3 reporter, GFP fluorescence, 18 h; TGF-beta stimulated, 500 pg/mL final; 410,000 compounds, 1.2% hits; further: on the % scale 0 is the no-effect control and ±100 the full control effect; nearly all actives have a fitted effect of over 65% in size
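First, reporter cells (HEPG2 CAGA-GFP) rested 2 h at 37 degrees C. Next, compounds were pinned in and TGF-beta added to 500 pg/mL final. After 18 h, GFP was imaged per cell and summed per well.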
TDP1 cell CPT: DT40-hTDP1 cell growth loss with CPT. chicken DT40 Tdp1-/-;hTDP1 cells + 20 nM CPT, ATP luminescence, 48 h. Potency, µM (doses to about 46.2 µM), inactives show top-dose activity change, negative = growth inhibition, most hits filed as inhibitors. 420,000 compounds, 12% hits. AID 686979; further: on the % scale 0 is the no-effect control and ±100 the full control effect; nearly all actives have a fitted effect of over 55% in size
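Cell growth measured by CellTiter-Glo luminescence after a minimum 48 h, 37 C compound exposure with 20 nM CPT in Tdp1-knockout DT40 cells stably expressing hTDP1, seeded 400/well; qHTS titration format.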
TDP1 cell noCPT: qHTS for Inhibitors of human tyrosyl-DNA phosphodiesterase 1 (TDP1): qHTS in cells in absence of CPT | DT40 Tdp1-/- hTDP1 cells, no CPT, ATP luminescence, 48 h | Potency, µM (top dose mostly 46.2 µM), for the others: at the top dose activity change, negative = growth inhibition, hits mostly inhibitors | 420,000 compounds, 15% hits | AID 686978, 2013; further: on the % scale 0 is the no-effect control and ±100 the full control effect; nearly all actives have a fitted effect of over 55% in size
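No-CPT arm: Tdp1-/-;hTDP1 DT40 cells (400/well) plus compounds, incubated ≥48 hr at 37 °C. Readout CellTiter-Glo luminescence.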
HepG2 tox: HepG2 cytotoxicity, counter-screen for TGF-b inhibitors. 410,000 compounds, 0.76% hits. HepG2 CAGA-GFP viability, ATP luminescence, 18 h. Potency, µM (top dose mostly 46.1 µM), for the others: at the highest dose activity change, negative = cytotoxicity, usual class: cytotoxic
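CellTiter-Glo luminescence gave cytotoxicity after 18 hours at 37 degrees C. The cells were HepG2 CAGA-GFP in 1% FBS DMEM, stimulated with 500 pg/mL TGF-beta after compound addition. %Activity was normalised to no-cell wells (complete cell-killing) and DMSO (no toxicity), and curves were fitted and classified.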
HT1080NT lethal: kills 2HG-producing HT-1080-NT fibrosarcoma cells. HT-1080-NT fibrosarcoma viability, CellTiter-Glo ATP luminescence, 48 h. 360,000 compounds, 1.6% hits. AID 686970. Potency, µM (highest dose often 46.1 µM), inactives show at the highest dose activity, negative = less viability, most hits filed as cytotoxic;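 further: NT is the 2HG producing partner of a matched IDH1 knockdown line; 0% = DMSO-treated cells and -100% = media-only wells without cells; nearly all actives have a fitted effect of over 55% in size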
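Read-out is CellTiter-Glo luminescence after 10 minutes at room temperature, following 48 hours' compound treatment of HT-1080-NT cells (750 cells/well, RPMI, 5% FBS, 37 degrees C).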
HT1080 IDH1KD tx: kills HT-1080 cells with IDH1 knockdown | HT-1080 IDH1 knockdown viability, ATP luminescence, 48 h | Potency, µM (doses to about 46.1 µM), for the others: at the highest dose activity, negative = toxicity, hits mostly cytotoxic | 360,000 compounds, 2% hits;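 further: 0% = DMSO wells and -100% = cell-free medium wells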
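After a 2 h attachment period, IDH1KD HT-1080 cells took pin-transferred compound for 48 h at 37 °C; ATP-based luminescence after 10 min room-temperature reagent incubation reported viability.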
* marks the source's active call; other numbers are inactive results; ? = inconclusive; nt = no result given. Hits are enriched below; roughly 17% of the tested compounds scored in any of these assays. The call rests on the fitted dose curve; in most records, active means well fitted curve in the direction sought with a large enough effect; inconclusive means small, poorly fitted or top-dose-only effect, or another doubt; inactive means no such curve, though single readings can be large; an effect the other way counts as inactive or inconclusive. Potency means the concentration at half of the fitted maximal effect.

SMILES	TGFb inhibitor	TDP1 cell CPT	TDP1 cell noCPT	HepG2 tox	HT1080NT lethal	HT1080 IDH1KD tx
COc1ccc(CC(N)c2csc(Nc3ncccn3)n2)cc1 (centres undefined)	-27%	4.6µM*	6.5µM*	-7%	-30%	?
Fc1ccc(Br)cc1C1C=C(c2ccc(Br)cc2)Nc2nnnn21 (centres undefined)	18%	?	23µM*	-14%	nt	nt
COC(=O)c1ccccc1OCCOCCOc1cccc2ccc(C)nc12	4%	?	23µM*	6%	?	-19%
COc1ccc(CC(=O)Nc2cc(C)ccn2)cc1OC	4%	17%	2%	0%	10%	1%
FC(F)(F)c1cc(-c2cccs2)nc(-n2cc(Cl)cn2)n1	-19%	-16%	-24%	-23%	0%	-3%
COc1cccc2sc(N3CCN(C(=O)CCS(=O)(=O)c4ccc(F)cc4)CC3)nc12	?	5.8µM*	7.3µM*	-16%	nt	nt
CCN(CC)CCNCc1cc(Cl)ccc1OCc1ccccc1F	-1%	?	?	-32%	23µM*	?
COC(=O)c1ccc(OCC(O)CN(CCO)CCO)cc1 (centres undefined)	-11%	-8%	-14%	-3%	3%	0%
COc1ccc(OCCNC(=O)c2ccc3nc(C)c(N(C)Cc4ccc(NC(C)=O)cc4)n3c2)cc1	-8%	16µM*	16µM*	-92%	-3%	15%
Cc1c(Cl)cccc1NC(=O)CSc1nncn1-c1ccccn1	8%	4%	-13%	13%	1%	9%
Nc1nc(N)nc(-c2cc([N+](=O)[O-])ccc2O)n1	?	-13%	-23%	-37%	-3%	-5%
Cc1oc2ccc(O)c(CN3CCCCCC3)c2c1C(=O)Nc1cccc(C(F)(F)F)c1	?	3.7µM*	5.2µM*	13µM*	nt	nt
CCN(CC)CCNC(=O)c1ccc(Cl)c(S(=O)(=O)N2CCCCCC2)c1	-13%	?	?	-36%	-4%	0%
CCCCCCN1C[C@H](n2cc(-c3ccc(F)cc3)nn2)[C@@H](O)C[C@@H]1c1ccccc1	?	?	?	-79%	7%	15%
COC(=O)C1=C(C)N(Cc2ccccc2)C(=NCCc2c[nH]c3ccccc23)N[C@H]1c1cccc(C(F)(F)F)c1	?	?	16µM*	-112%	-28%	-19%
CC(CNC(=O)c1ccc2nc(Cc3ccccc3)oc2c1)c1ccccc1 (centres undefined)	-15%	?	16µM*	-30%	nt	nt
CC(C)C(NC(=O)c1ccc(C(C)(C)C)cc1)C(=O)NCCc1ccccn1 (centres undefined)	-6%	?	21µM*	-9%	8%	8%
CCOc1ccc(S(=O)(=O)N2CCCC(C(=O)N3CCOCC3)C2)cc1C (centres undefined)	-10%	?	?	0%	-1%	0%
CCn1c(CCNC(=O)c2ccc(OC)cc2)nnc1SCc1ccc(Cl)cc1Cl	?	?	?	-29%	2%	-12%
CN(C)C(=O)c1ccc(NC(=O)c2cccc(-n3cnnn3)c2)cc1	-9%	5%	-24%	11%	0%	1%
CCOC(=O)c1ccc(/[N+]([O-])=C/c2ccccc2)cc1	0%	13µM*	?	-8%	-3%	-1%
CCCc1cc(=O)[nH]c(/N=C(\N)Nc2ccccc2)n1	25%	?	-21%	4%	-6%	-3%
NC(CO)c1csc(Nc2ccc(C(=O)c3ccccc3)cc2)n1 (centres undefined)	11%	-2%	?	-1%	?	-20%
CCCCCCc1ccc(N2C[C@H](CCCCC)[C@@H](CC(=O)NCc3ccccc3)C2=O)cc1	20%	14µM*	18µM*	2%	16%	4%
CC1CC2C(C(O)C[C@]3(C)C2CC[C@]3(O)C(=O)CO)[C@]2(C)C=CC(=O)C=C12 (some centres undefined)	nt	-24%	0%	nt	nt	nt
SMILES	TGFb inhibitor	TDP1 cell CPT	TDP1 cell noCPT	HepG2 tox	HT1080NT lethal	HT1080 IDH1KD tx
CC(NC(=O)C1CCOCC1)c1nnc2n1CCN(Cc1cc3c(cc1Cl)OCO3)CC2 (centres undefined)	nt	2%	-3%	nt	nt	nt
O=C(Nc1nnc(C2CC2)o1)c1ccc(S(=O)(=O)N2CCCc3ccccc32)cc1	?	4.6µM*	?	-6%	?	?
Cc1nn(Cc2ccccc2Cl)c(Cl)c1/C=C/C(=O)OCC(=O)NC(N)=O	5%	?	2.3µM*	1%	2%	-2%
CCOC(=O)Cc1csc(/N=C/c2c(O)n(-c3ccccc3C(F)(F)F)c(=O)c3ccccc23)n1	-2%	21µM*	?	1%	-2%	-12%
Cc1ccc(C)c(N2CCN(C(=S)NC3CCCCC3)CC2)c1	1%	-2%	-14%	1%	2%	0%
Cc1cccc(N(CC(=O)NCCC2=CCCCC2)S(C)(=O)=O)c1C	-5%	16µM*	?	-17%	6%	7%
COc1cccc2[nH]c3c(N4CCC5(CC4)OCCO5)ncnc3c12	10%	?	23µM*	19%	2%	-2%
